Results on ten compounds are retold here after PubChem BioAssay (Tox21).

Molecules are shown by their SMILES. Results filed as inconclusive are left out. The source made the active and inactive calls. Unless noted, calls come from the whole dose curve.

Experiment [1] can be described thus: Nuclear factor erythroid 2-related factor 2/antioxidant responsive element (Nrf2/ARE) small molecule agonists: qHTS cell viability counter screen in human keratinocytes (AID 1919968; active = well fitted curve in the direction sought with a large enough effect in the repeat runs; an effect the other way counts as inactive or inconclusive; note: nearly all actives have a fitted effect of over 55% in size). In short, it runs like this: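 After a 5 h attachment period, ARE-reporter keratinocytes were dosed with compounds in DMSO and then cultured 23 h at 37 C. Cell viability came from CellTiter-Fluor signal read after a further 1 h.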
A general note: Quantitative high-throughput screening tests each substance at several concentrations.

A short description of experiment [2]: Nuclear factor erythroid 2-related factor 2/antioxidant responsive element (Nrf2/ARE) small molecule agonists: luciferase reporter gene qHTS assay in human keratinocytes (AID 1919969; note: nearly all actives have a fitted effect of over 35% in size). (In a reporter assay the amount or activity of a reporter protein is the signal.)
For experiment [3], the target named is Gonadotropin-releasing hormone receptor (Homo sapiens) (UniProt P30968). Nature of the experiment: Human gonadotropin-releasing hormone receptor (GnRHR) small molecule agonists, calcium flux assay in GnRHR-HEK293 cells (AID 1920063). Note: nearly all actives have a fitted effect of over 35% in size. The method, boiled down:
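We seeded human GnRHR-expressing HEK293 cells for 18 hours, loaded them with calcium dye for an hour at 37 C, added test compounds, and recorded fluorescence intensity kinetically for three minutes.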

In experiment [4] the target is KiSS-1 receptor (Homo sapiens) (UniProt Q969F8). The experiment in a line: Human kisspeptin (KISS1R) small molecule agonists, calcium flux assay in KISS1R-HEK293 cells (AID 1920064; active = well fitted curve in the direction sought with a large enough effect in the repeat runs; an effect the other way counts as inactive or inconclusive). In short, it runs like this:
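Kinetic calcium assay, 1 s sampling over 3 min at Ex/Em 480/540, in HEK293 cells engineered with human KISS1R; compounds delivered in DMSO after 1 h dye loading.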

Experiment [5] is described as follows: G protein-coupled receptor (GPCR) small molecule agonists, calcium flux assay: HEK293 wild type cell line counter screen (AID 1920065). The method, boiled down: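 Calcium-sensitive dye, loaded 1 h at 37 C into cells cultured 18 h, reports compound-evoked calcium release as fluorescence (Ex/Em 480/540), measured over 3 min. Agonist mode; 15-point titrations, triplicate.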
In general terms: Calcium flux is commonly read through the fluorescence of an indicator in the cells.

Experiment [6] can be described thus: p53 small molecule agonists, cell-based qHTS assay with human liver microsomes (AID 1963577).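 Note: p53 response element beta-lactamase reporter cells with liver microsomes plus NADPH.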 In short, it runs like this:
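In this qHTS, p53 response-element beta-lactamase cells receive test compound together with a microsome/NADPH activating system (0.5 mg/mL final each) and are incubated 16 h at 37 C before LiveBLAzer fluorescence detection.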

The nature of experiment [7]: p53 small molecule agonists, cell-based qHTS assay with rat liver microsomes (AID 1963578). In short, it runs like this: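 Agonist mode in p53RE-bla reporter cells, with compounds co-incubated 16 h at 37 C alongside 0.5 mg/mL rat liver microsomes and 0.5 mg/mL NADPH (final), followed by a 2 h LiveBLAzer detection step.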
The nature of experiment [8]: p53 small molecule agonists, cell-based qHTS assay with human liver microsomes: qHTS cell viability counter screen (AID 1963579). Note: nearly all actives have a fitted effect of over 45% in size. In short, it runs like this:
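Metabolically activated exposure: compounds, human liver microsomes and NADPH (0.5 mg/mL final apiece) were added to p53RE-bla cells seeded 5 h earlier, left 16 h at 37 C, and then assessed for viability by CellTiter-Glo luminescence.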

The nature of experiment [9]: p53 small molecule agonists, cell-based qHTS assay with rat liver microsomes: qHTS cell viability counter screen (AID 1963580). Note: nearly all actives have a fitted effect of over 45% in size. The method, boiled down:
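Viability is assessed in parallel with the p53 reporter read: HCT-116 p53RE-bla cells receive compounds plus rat microsomes and NADPH (0.5 mg/mL final apiece), incubate 16 h at 37 C, and then CellTiter-Glo luminescence is recorded.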

Experiment [10] is described as follows: p53 small molecule agonists, cell-based qHTS assay: qHTS cell viability counter screen (AID 1963581). Note: nearly all actives have a fitted effect of over 45% in size. The method, boiled down: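 Following 5 h attachment, HCT-116 p53RE-bla cells took up compound for 16 h at 37 C; the reporter was read with B/G FRET substrate (2 h RT), and viability then via CellTiter-Glo ATP luminescence.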
The nature of experiment [11]: p53 small molecule agonists, cell-based qHTS assay (AID 1963582; active = well fitted activation curve with a large enough effect in the signal ratio in the repeat runs, not every such curve was filed as active; the % refers to the signal ratio; note: potency is the fitted concentration of half-maximal effect). In short, it runs like this: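 In this cell-based concentration-response screen, a p53 response element drives beta-lactamase; cells received DMSO-borne compounds after 5 h culture and were incubated a further 16 h before FRET substrate development.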
The target of experiment [12] is 5-hydroxytryptamine receptor 2A (Homo sapiens) (UniProt P28223). The experiment in a line: 5-hydroxytryptamine receptor 2A (HTR2A) small molecule agonists, cell-based qHTS assay (AID 1963587). Note: nearly all actives have a fitted effect of over 30% in size. In short, it runs like this:
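CHO cells stably expressing human HTR2A, plated 18 h, loaded with calcium dye 1 h at 37 C. Agonist mode: compounds added and intracellular calcium fluorescence recorded kinetically for 2 min at 1 sec intervals.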

In experiment [13] the target is Muscarinic acetylcholine receptor M1 (Homo sapiens) (UniProt P11229). Nature of the experiment: Cholinergic receptor muscarinic 1 (CHRM1) small molecule antagonists, cell-based qHTS assay (AID 1963588). Note: nearly all actives have a fitted effect of over 40% in size. In short, it runs like this:
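CHRM1-CHO calcium-flux assay, antagonist mode. Cells were seeded 18 h, dye-loaded 1 h at 37 C and given compound for 5 min at RT, then acetylcholine was added at 50nM. FDSS fluorescence was read 3 min; 15 concentrations, three runs.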

Experiment [14] shares this target. Nature of the experiment: Cholinergic receptor muscarinic 1 (CHRM1) small molecule agonists, cell-based qHTS assay (AID 1963589). Note: nearly all actives have a fitted effect of over 35% in size. The method, boiled down: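 Measures agonist-induced intracellular calcium rise. Stable human CHRM1 CHO line, 1 h dye load at 37 C, compounds from DMSO, kinetic fluorescence read.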
Experiment [15] addresses D(2) dopamine receptor (Homo sapiens) (UniProt P14416). The experiment in a line: Dopamine D2 receptor (DRD2) small molecule agonists, cell-based qHTS assay (AID 1963594). Note: nearly all actives have a fitted effect of over 35% in size. In short, it runs like this: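 HEK293 cells stably expressing human DRD2, pre-treated with PDE inhibitor Ro20-1724 (0.1 mM final) and compound 10 min at room temperature, then stimulated with NKH477 (200nM […]) for 30 min. cAMP read by HTRF (665/620 nm).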

Experiment [16] has the same target. Nature of the experiment: Dopamine D2 receptor (DRD2) small molecule antagonists, cell-based qHTS assay (AID 1963595; active = well fitted inhibition curve with a large enough effect in the signal ratio in the repeat runs, with a control signal flat; the % refers to the signal ratio). In short, it runs like this: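 HTRF cAMP read-out at 665 and 620 nm emission (340 nm excitation). Antagonist mode: compounds were tested against 12 nM quinpirole in DRD2-HEK293 cells, with 200 nM NKH477 raising cAMP and 0.1 mM Ro20-1724 blocking its breakdown.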

Experiment [17] is described as follows: cAMP Responsive Elements (CRE) small molecule antagonists, cell-based qHTS assay (AID 1963591; active = well fitted inhibition curve with a large enough effect in the signal ratio in the repeat runs, not every such curve was filed as active; the % refers to the signal ratio). In short, it runs like this:
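HEK293T cells carrying a CRE-driven beta-lactamase reporter receive compound and NKH477 (0.25 uM final) for 3 h. Fluorescence from LiveBLAzer B/G FRET substrate is read after 2 h at room temperature.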

Experiment [18] deals with Beta-2 adrenergic receptor (Homo sapiens) (UniProt P07550). Nature of the experiment: Adrenergic beta2 receptor (ADRB2) small molecule antagonists, cell-based qHTS assay (AID 1963592). Note: series mostly up to about 92 µM; nearly all actives have a fitted effect of over 50% in size. The method, boiled down: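 Cells (CHO, stable ADRB2 overexpression) incubated 18-20hr at 37C; compounds added from DMSO; agonist mix (1nM isoproterenol, 100uM IBMX, 25uM Ro-20-1724) added; 0.5hr RT; d2-cAMP and anti-cAMP-cryptate added; 1hr RT; 665/615 nm read.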
Chain of Beta-2 adrenergic receptor (Homo sapiens) (P07550 whole entry, looked up): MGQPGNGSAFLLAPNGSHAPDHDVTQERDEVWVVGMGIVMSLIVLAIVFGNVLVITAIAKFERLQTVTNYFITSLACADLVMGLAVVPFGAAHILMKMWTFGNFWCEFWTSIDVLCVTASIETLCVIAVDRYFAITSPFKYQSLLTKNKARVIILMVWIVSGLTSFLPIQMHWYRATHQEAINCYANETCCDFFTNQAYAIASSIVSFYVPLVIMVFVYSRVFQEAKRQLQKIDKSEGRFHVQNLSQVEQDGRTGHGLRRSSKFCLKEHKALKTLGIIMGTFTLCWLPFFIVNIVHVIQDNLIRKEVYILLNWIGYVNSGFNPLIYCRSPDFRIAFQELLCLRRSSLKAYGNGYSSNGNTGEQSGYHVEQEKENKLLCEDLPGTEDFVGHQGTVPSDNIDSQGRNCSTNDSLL

The target is the same in experiment [19]. The experiment in a line: Adrenergic beta2 receptor (ADRB2) small molecule agonists, cell-based qHTS assay (AID 1963593).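 Note: CHO cells stably overexpressing human ADRB2.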 In short, it runs like this:
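CHO cells stably over-expressing ADRB2 were plated overnight at 37C, then dosed with compounds plus a stimulation mix containing 100uM IBMX and 25uM Ro-20-1724 for 0.5hr at room temperature. cAMP was measured by HTRF competition, 1hr.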

Experiment [20] can be described thus: cAMP Responsive Elements (CRE) small molecule agonists, cell-based qHTS assay (AID 1963590). The method, boiled down: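 A CRE-responsive beta-lactamase reporter in HEK 293T cells was used. Treatment ran 3 h at 37 C; detection used LiveBLAzer B/G FRET substrate for 2 h at room temperature.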

Chain of Gonadotropin-releasing hormone receptor (Homo sapiens) (P30968 whole entry, looked up): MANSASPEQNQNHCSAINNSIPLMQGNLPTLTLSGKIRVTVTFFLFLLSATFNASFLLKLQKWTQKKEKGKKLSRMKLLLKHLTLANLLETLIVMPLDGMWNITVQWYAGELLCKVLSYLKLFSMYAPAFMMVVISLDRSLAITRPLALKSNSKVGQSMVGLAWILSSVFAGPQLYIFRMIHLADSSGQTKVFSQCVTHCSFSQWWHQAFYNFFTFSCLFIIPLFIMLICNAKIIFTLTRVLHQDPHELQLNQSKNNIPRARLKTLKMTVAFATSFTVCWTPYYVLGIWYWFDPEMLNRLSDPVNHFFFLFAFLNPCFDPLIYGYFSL
Chain of Muscarinic acetylcholine receptor M1 (Homo sapiens) (P11229 whole entry, looked up): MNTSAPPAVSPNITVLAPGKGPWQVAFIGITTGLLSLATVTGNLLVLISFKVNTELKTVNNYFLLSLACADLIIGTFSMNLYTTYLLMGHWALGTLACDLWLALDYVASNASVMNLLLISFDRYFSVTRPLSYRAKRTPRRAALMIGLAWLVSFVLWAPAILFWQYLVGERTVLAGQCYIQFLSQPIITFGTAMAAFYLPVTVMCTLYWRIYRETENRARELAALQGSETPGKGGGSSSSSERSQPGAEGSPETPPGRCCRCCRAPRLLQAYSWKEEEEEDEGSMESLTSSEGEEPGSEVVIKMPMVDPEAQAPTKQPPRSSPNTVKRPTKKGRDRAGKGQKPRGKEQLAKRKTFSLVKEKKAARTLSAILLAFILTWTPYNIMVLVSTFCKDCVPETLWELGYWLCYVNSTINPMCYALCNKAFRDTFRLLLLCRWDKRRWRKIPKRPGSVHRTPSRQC
Chain of D(2) dopamine receptor (Homo sapiens) (P14416 whole entry, looked up): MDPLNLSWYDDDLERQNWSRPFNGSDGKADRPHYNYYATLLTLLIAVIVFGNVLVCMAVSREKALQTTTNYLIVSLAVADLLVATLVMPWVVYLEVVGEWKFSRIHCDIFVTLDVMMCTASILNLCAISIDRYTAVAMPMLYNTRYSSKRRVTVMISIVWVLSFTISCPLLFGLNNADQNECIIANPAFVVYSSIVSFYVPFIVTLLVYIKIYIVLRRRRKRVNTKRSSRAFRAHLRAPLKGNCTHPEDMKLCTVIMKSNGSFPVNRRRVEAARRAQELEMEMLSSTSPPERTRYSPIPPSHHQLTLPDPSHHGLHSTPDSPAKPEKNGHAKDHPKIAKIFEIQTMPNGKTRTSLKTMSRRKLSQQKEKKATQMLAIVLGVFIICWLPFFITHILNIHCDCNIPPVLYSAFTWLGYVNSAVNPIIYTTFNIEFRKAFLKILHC
Chain of KiSS-1 receptor (Homo sapiens) (Q969F8 whole entry, looked up): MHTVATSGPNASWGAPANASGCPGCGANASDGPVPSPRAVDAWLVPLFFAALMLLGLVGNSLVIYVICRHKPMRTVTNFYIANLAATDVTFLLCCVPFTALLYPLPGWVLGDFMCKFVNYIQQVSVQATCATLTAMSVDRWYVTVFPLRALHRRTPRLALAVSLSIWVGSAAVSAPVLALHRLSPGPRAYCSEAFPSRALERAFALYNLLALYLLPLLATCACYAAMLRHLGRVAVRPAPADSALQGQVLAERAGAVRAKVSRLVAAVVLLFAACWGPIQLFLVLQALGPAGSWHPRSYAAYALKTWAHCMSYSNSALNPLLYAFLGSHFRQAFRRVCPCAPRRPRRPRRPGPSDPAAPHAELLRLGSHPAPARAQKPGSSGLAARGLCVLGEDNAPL
Chain of 5-hydroxytryptamine receptor 2A (Homo sapiens) (P28223 whole entry, looked up): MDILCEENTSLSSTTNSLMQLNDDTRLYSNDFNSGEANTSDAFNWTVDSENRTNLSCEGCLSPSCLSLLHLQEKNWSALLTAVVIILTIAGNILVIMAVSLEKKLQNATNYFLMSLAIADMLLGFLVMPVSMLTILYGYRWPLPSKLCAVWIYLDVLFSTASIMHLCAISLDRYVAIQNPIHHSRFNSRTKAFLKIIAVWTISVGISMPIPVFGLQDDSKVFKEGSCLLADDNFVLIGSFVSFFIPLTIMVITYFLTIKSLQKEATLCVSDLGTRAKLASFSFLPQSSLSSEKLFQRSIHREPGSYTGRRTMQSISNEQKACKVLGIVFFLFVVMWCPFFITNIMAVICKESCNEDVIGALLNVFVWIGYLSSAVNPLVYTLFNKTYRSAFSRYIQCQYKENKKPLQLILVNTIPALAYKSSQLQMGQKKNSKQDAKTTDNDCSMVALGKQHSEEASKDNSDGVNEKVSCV

`COc1ccc(-c2cc(C(F)F)nn2-c2ccc(S(N)(=O)=O)cc2)cc1F`: the Potency entry in experiment [1], in experiment [2], in [3], in experiment [6], in experiment [7] and in experiment [8] was “inactive” in each case. Besides, the Potency result in experiment [9], in [10], in experiment [11], in experiment [12], in experiment [13] and in experiment [14] was “inactive” in each case. Moreover, the Potency entry in experiment [15] and in [16] was “inactive” each time. For the same compound, the outcome in experiment [4] and in experiment [5] was inactive.

For `O=[N+]([O-])c1cccc(S(=O)(=O)NCCNS(=O)(=O)c2cccc([N+](=O)[O-])c2)c1`, the Potency result in [1], in [2], in experiment [3], in [6], in [7] and in experiment [8] was “inactive” each time. Further, the Potency entry in experiment [9], in [10], in experiment [11], in experiment [12], in experiment [13] and in [17] was “inactive” each time. The Potency entry in [18], in [19] and in experiment [15] was “inactive” each time. In addition, the result in experiment [4] and in experiment [5] was inactive.

Regarding `CC1(N)CCC(C(C)(C)N)CC1` (stereo unspecified), the Potency entry in experiment [1], in [2], in [3], in experiment [6], in [7] and in experiment [8] was “inactive” in each case. For the same compound, the Potency result in experiment [9], in [10], in experiment [11], in experiment [12], in experiment [13] and in experiment [14] was “inactive” each time. The Potency entry in experiment [15] and in [16] was “inactive” in each case. Also, the result in experiment [4] and in experiment [5] was inactive.

In the case of `Cc1nc(C2CCCCC2)c(-c2ccc(S(N)(=O)=O)c(F)c2)o1`, the Potency result in experiment [1], in experiment [2], in experiment [3], in experiment [6], in experiment [7] and in experiment [8] was “inactive” in each case. Moreover, the Potency result in [9], in [10], in experiment [11], in experiment [12], in experiment [13] and in experiment [14] was “inactive” throughout. For the same compound, the Potency entry in experiment [18], in [19], in experiment [15] and in [16] was “inactive” in each case. Further, the result in experiment [4] and in experiment [5] was inactive.

Turning to `COc1cc(NS(=O)(=O)c2ccc(N)cc2)ncn1`, the Potency entry in [1], in experiment [2], in experiment [3], in experiment [6], in experiment [7] and in [8] was “inactive” throughout. Also, the Potency result in [9], in experiment [10], in experiment [11], in experiment [12], in [14] and in [17] was “inactive” throughout. Also, the Potency result in [18], in experiment [19] and in experiment [16] was “inactive” in each case. Moreover, the outcome in [4] and in [5] was inactive.

On to `CCCCOCCOC(=O)COc1ccc(Cl)cc1Cl`, for which the Potency result in [1], in experiment [2], in experiment [3], in experiment [6], in [7] and in experiment [8] was “inactive” throughout. Further, the Potency entry in [9], in experiment [10], in experiment [11], in experiment [12], in experiment [14] and in [18] was “inactive” throughout. Also, the Potency result in [19] and in [15] was “inactive” in each case. In addition, the outcome in [4] and in experiment [5] was inactive.

In the case of `CCNC(=O)C1CC(C)CCC1C(C)C` (stereo unspecified), the Potency entry in experiment [1], in experiment [2], in experiment [3], in experiment [6], in experiment [7] and in [8] was “inactive” each time. In addition, the Potency result in [9], in experiment [10], in experiment [11], in [12], in experiment [13] and in experiment [14] was “inactive” each time. Also, the Potency result in experiment [20], in experiment [15] and in experiment [16] was “inactive” in each case. Besides, the result in experiment [4] and in experiment [5] was inactive.

For `CCCCCc1ccc(N)cc1`, the Potency result in [1], in experiment [2], in [3], in experiment [6], in [7] and in [8] was “inactive” each time. The Potency entry in experiment [9], in experiment [10], in experiment [11], in [13], in experiment [14] and in experiment [18] was “inactive” each time. The Potency entry in experiment [19], in experiment [15] and in experiment [16] was “inactive” throughout. The result in experiment [4] and in experiment [5] was inactive.

With `CC(=O)OC[C@H]1O[C@@H](n2ncc(=O)[nH]c2=O)[C@H](OC(C)=O)[C@@H]1OC(C)=O`, the Potency entry in [1], in experiment [2], in [3], in experiment [6], in [7] and in experiment [8] was “inactive” each time. For the same compound, the Potency entry in [9], in experiment [10], in experiment [20], in experiment [17], in experiment [18] and in [19] was “inactive” in each case. For the same compound, the Potency result in experiment [15] and in experiment [16] was “inactive” each time. Besides, the result in experiment [4] and in [5] was inactive. For the same compound, in experiment [11], the Potency is 500 nM (active).

As to `CCCN(CCC)C(=O)C(CCC(=O)O)NC(=O)c1ccccc1` (stereo unspecified), the Potency result in [1], in [2], in experiment [3], in experiment [6], in [7] and in [8] was “inactive” throughout. The Potency result in [9], in [10], in experiment [11], in [20], in experiment [17] and in experiment [18] was “inactive” in each case. Moreover, the Potency result in [19] was “inactive”. In addition, the outcome in experiment [4] and in experiment [5] was inactive.
